Measurements published in the supplement of paper PMC8728848.
The sample as a whole holds a higher share of the strongest signals than the screen did.

What was measured:
Test in all cases: glycan array binding signal (z-score within array); higher = stronger binding
Settings in all cases: glycan notation: IUPAC condensed, linker removed
[1] = biological target: Fuc(a1-2)Gal(b1-3)GalNAc(b1-3)Gal(b1-4)Glc
How it was run: (§1)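 Negative Z-scores can be read as non-binding. The Z-score is calculated within each array and then averaged across arrays of one protein sequence at different concentrations or buffers and across linkers. Arrays, 3228 in all, were curated from the Consortium for Functional Glycomics database and kept only where the protein sequence was available.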

[2] = biological target: Fuc(a1-2)Gal(b1-3)GlcNAc(b1-3)Gal(b1-4)Glc
How it was run: as §1

[3] = biological target: Fuc(a1-2)Gal(b1-3)GlcNAc(b1-3)[Fuc(a1-2)Gal(b1-3)GlcNAc(b1-6)]GalNAc
How it was run: as §1

[4] = biological target: Fuc(a1-2)Gal(b1-3)[Fuc(a1-4)]GlcNAc(b1-2)Man(a1-3)[Fuc(a1-2)Gal(b1-3)[Fuc(a1-4)]GlcNAc(b1-2)Man(a1-6)]Man(b1-4)GlcNAc(b1-4)[Fuc(a1-6)]GlcNAc(b1-4)[Fuc(a1-6)]GlcNAc
How it was run: as §1

[5] = biological target: Fuc(a1-2)Gal(b1-4)GlcNAc(b1-3)Gal(b1-4)GlcNAc
How it was run: as §1

[6] = biological target: Fuc(a1-2)Gal(b1-4)GlcNAc(b1-3)Gal(b1-4)GlcNAc(b1-3)Gal(b1-4)GlcNAc
How it was run: as §1

[7] = biological target: Fuc(a1-2)Gal3S(b1-4)GlcNAc
How it was run: as §1

[8] = biological target: Fuc(a1-2)Gal6S(b1-4)Glc6S
How it was run: as §1

[9] = biological target: Fuc(a1-2)[Gal(a1-3)]Gal(b1-4)GlcNAc
How it was run: as §1

[10] = biological target: Fuc(a1-2)[Gal(a1-3)]Gal(b1-4)GlcNAc(b1-2)Man(a1-3)[Fuc(a1-2)[Gal(a1-3)]Gal(b1-4)GlcNAc(b1-2)Man(a1-6)]Man(b1-4)GlcNAc(b1-4)[Fuc(a1-6)]GlcNAc
How it was run: as §1

[11] = biological target: Fuc(a1-2)[GalNAc(a1-3)]Gal(b1-3)GlcNAc
How it was run: as §1

[12] = biological target: Fuc(a1-2)[GalNAc(a1-3)]Gal(b1-4)GlcNAc
How it was run: as §1

[13] = biological target: Fuc(a1-2)[GalNAc(a1-3)]Gal(b1-4)GlcNAc(b1-2)Man
How it was run: as §1

[14] = biological target: Fuc(a1-2)[GalNAc(a1-3)]Gal(b1-4)[Fuc(a1-3)]GlcNAc(b1-3)GalNAc
How it was run: as §1

Fuc(a1-3)GlcNAc = biological target: Fuc(a1-3)GlcNAc
How it was run: as §1

[15] = biological target: Gal(a1-3)Gal(b1-3)GlcNAc(b1-2)Man(a1-3)[Gal(a1-3)Gal(b1-3)GlcNAc(b1-2)Man(a1-6)]Man(b1-4)GlcNAc(b1-4)GlcNAc
How it was run: as §1

[16] = biological target: Gal(a1-4)Gal(b1-4)GlcNAc(b1-3)Gal(b1-4)Glc
How it was run: as §1

Gal(b1-3)Gal = biological target: Gal(b1-3)Gal
How it was run: as §1

[17] = biological target: Gal(b1-3)GalNAc(a1-3)[Fuc(a1-2)]Gal(b1-4)GlcNAc
How it was run: as §1

[18] = biological target: Gal(b1-3)GlcNAc(a1-3)Gal(b1-4)GlcNAc
How it was run: as §1

[19] = biological target: Gal(b1-3)GlcNAc(b1-3)Gal(b1-4)Glc
How it was run: as §1

[20] = biological target: Gal(b1-3)GlcNAc(b1-3)Gal(b1-4)GlcNAc
How it was run: as §1

[21] = biological target: Gal(b1-3)[Fuc(a1-4)]GlcNAc(b1-3)Gal(b1-4)[Fuc(a1-3)]GlcNAc
How it was run: as §1

[22] = biological target: Gal(b1-3)[Neu5Ac(b2-6)]GalNAc
How it was run: as §1

[23] = biological target: Gal(b1-4)GalNAc(a1-3)[Fuc(a1-2)]Gal(b1-4)GlcNAc
How it was run: as §1

[24] = biological target: Gal(b1-4)GlcNAc(b1-2)Man(a1-3)[Gal(b1-4)GlcNAc(b1-2)Man(a1-6)][GlcNAc(b1-4)]Man(b1-4)GlcNAc(b1-4)[Fuc(a1-6)]GlcNAc
How it was run: as §1

GalNAc(a1-3)Gal = biological target: GalNAc(a1-3)Gal
How it was run: as §1

Glc(a1-6)Glc(a1-6)Glc = biological target: Glc(a1-6)Glc(a1-6)Glc
How it was run: as §1

[25] = biological target: GlcNAc(a1-4)Gal(b1-4)GlcNAc(b1-3)Gal(b1-4)GlcNAc
How it was run: as §1

[26] = biological target: GlcNAc(b1-2)Man(a1-3)[GlcNAc(b1-4)][GlcNAc(b1-2)Man(a1-6)]Man(b1-4)GlcNAc(b1-4)GlcNAc
How it was run: as §1

[27] = biological target: GlcNAc(b1-3)[GlcNAc(b1-6)]GlcNAc(b1-4)GlcNAc
How it was run: as §1

[28] = biological target: GlcNAc(b1-6)Gal(b1-4)GlcNAc
How it was run: as §1

Man(b1-4)GlcNAc = biological target: Man(b1-4)GlcNAc
How it was run: as §1

[29] = biological target: Neu5Ac(a2-3)Gal(b1-3)[Fuc(a1-4)]GlcNAc
How it was run: as §1

[30] = biological target: Neu5Ac(a2-3)Gal(b1-4)GlcNAc(b1-3)Gal(b1-4)GlcNAc
How it was run: as §1

[31] = biological target: Neu5Ac(a2-3)Gal(b1-4)GlcNAc(b1-3)Gal(b1-4)GlcNAc(b1-3)Gal(b1-4)GlcNAc(b1-2)Man(a1-3)[Neu5Ac(a2-3)Gal(b1-4)GlcNAc(b1-3)Gal(b1-4)GlcNAc(b1-3)Gal(b1-4)GlcNAc(b1-2)Man(a1-6)]GalNAc
How it was run: as §1

[32] = biological target: Neu5Ac(a2-3)Gal(b1-4)[Fuc(a1-3)]GlcNAc(b1-3)Gal(b1-4)GlcNAc
How it was run: as §1

[33] = biological target: Neu5Ac(a2-6)Gal(b1-4)GlcNAc(b1-2)Man(a1-3)[GlcNAc(b1-4)][Neu5Ac(a2-6)Gal(b1-4)GlcNAc(b1-2)Man(a1-6)]Man(b1-4)GlcNAc(b1-4)GlcNAc
How it was run: as §1

[34] = biological target: Neu5Ac(a2-6)Gal(b1-4)GlcNAc(b1-2)Man(a1-6)[Man(a1-3)]Man(b1-4)GlcNAc(b1-4)GlcNAc
How it was run: as §1

[35] = biological target: Neu5Ac(a2-6)Gal(b1-4)GlcNAc(b1-3)Gal(b1-4)GlcNAc(b1-2)Man(a1-3)[Neu5Ac(a2-6)Gal(b1-4)GlcNAc(b1-3)Gal(b1-4)GlcNAc(b1-2)Man(a1-6)]GalNAc
How it was run: as §1

[36] = biological target: Neu5Ac(a2-6)Gal(b1-4)GlcNAc(b1-6)[Gal(b1-3)GlcNAc(b1-3)]Gal(b1-4)Glc
How it was run: as §1

[37] = biological target: Neu5Ac(b2-6)Gal(b1-4)GlcNAc
How it was run: as §1

[38] = biological target: Neu5Gc(a2-3)Gal(b1-4)[Fuc(a1-3)]GlcNAc
How it was run: as §1

B1: Gal 2 (Homo sapiens), P05162 (protein)
chain: MTGELEVKNMDMKPGSTLKITGSIADGTDGFVINLGQGTDKLNLHFNPRFSESTIVCNSLDGSNWGQEQREDHLCFSPGSEVKFTVTFESDKFKVKLPDGHELTFPNRLGHSHLSYLSVRGGFNMSSFKLKE
- glycan array binding signal (z-score) [1]: 3.12
- glycan array binding signal (z-score) [2]: 2.35
- glycan array binding signal (z-score) [3]: -0.048
- glycan array binding signal (z-score) [4]: 0.137
- glycan array binding signal (z-score) [5]: 2.16
- glycan array binding signal (z-score) [6]: 2.4
- glycan array binding signal (z-score) [7]: -0.17
- glycan array binding signal (z-score) [8]: -0.193
- glycan array binding signal (z-score) [9]: 2.52
- glycan array binding signal (z-score) [10]: 8.45
- glycan array binding signal (z-score) [11]: 3.75
- glycan array binding signal (z-score) [12]: 5.89
- glycan array binding signal (z-score) [13]: 13.5
- glycan array binding signal (z-score) [14]: -0.08
- glycan array binding signal (z-score) (Fuc(a1-3)GlcNAc): -0.254
- glycan array binding signal (z-score) [15]: -0.222
- glycan array binding signal (z-score) [16]: -0.229
- glycan array binding signal (z-score) (Gal(b1-3)Gal): -0.268
- glycan array binding signal (z-score) [17]: 9.48
- glycan array binding signal (z-score) [18]: -0.111
- glycan array binding signal (z-score) [19]: 0.74
- glycan array binding signal (z-score) [20]: 0.837
- glycan array binding signal (z-score) [21]: -0.269
- glycan array binding signal (z-score) [22]: -0.237
- glycan array binding signal (z-score) [23]: 5.71
- glycan array binding signal (z-score) [24]: -0.215
- glycan array binding signal (z-score) (GalNAc(a1-3)Gal): -0.281
- glycan array binding signal (z-score) (Glc(a1-6)Glc(a1-6)Glc): -0.2
- glycan array binding signal (z-score) [25]: -0.28
- glycan array binding signal (z-score) [26]: -0.084
- glycan array binding signal (z-score) [27]: -0.396
- glycan array binding signal (z-score) [28]: -0.272
- glycan array binding signal (z-score) (Man(b1-4)GlcNAc): -0.273
- glycan array binding signal (z-score) [29]: -0.214
- glycan array binding signal (z-score) [30]: -0.292
- glycan array binding signal (z-score) [31]: 0.02
- glycan array binding signal (z-score) [32]: -0.229
- glycan array binding signal (z-score) [33]: -0.169
- glycan array binding signal (z-score) [34]: -0.12
- glycan array binding signal (z-score) [35]: -0.008
- glycan array binding signal (z-score) [36]: -0.21
- glycan array binding signal (z-score) [37]: -0.244
- glycan array binding signal (z-score) [38]: -0.212
